# Data from PubChem BioAssay (NCATS).
# Records with an inconclusive call do not appear. Where a call stands in place of a potency, no number is given. The source made the active and inactive calls. Unless noted, calls follow the shape of the dose curve; as a rule, active = well fitted curve in the direction sought with a large enough effect; inconclusive = small, poorly fitted or top-dose-only effect, or another doubt; inactive = no such curve, though single readings can be large; an effect the other way counts as inactive or inconclusive.
# Key:
# [1] = target: Cytochrome P450 3A4 (Homo sapiens) (UniProt P08684); test: qHTS Assay for Inhibitors and Substrates of Cytochrome P450 3A4 (AID 884); also: nearly all actives have a fitted effect of over 50% in size
# Cytochrome P450 3A4 (Homo sapiens), sequence (P08684 whole entry, looked up): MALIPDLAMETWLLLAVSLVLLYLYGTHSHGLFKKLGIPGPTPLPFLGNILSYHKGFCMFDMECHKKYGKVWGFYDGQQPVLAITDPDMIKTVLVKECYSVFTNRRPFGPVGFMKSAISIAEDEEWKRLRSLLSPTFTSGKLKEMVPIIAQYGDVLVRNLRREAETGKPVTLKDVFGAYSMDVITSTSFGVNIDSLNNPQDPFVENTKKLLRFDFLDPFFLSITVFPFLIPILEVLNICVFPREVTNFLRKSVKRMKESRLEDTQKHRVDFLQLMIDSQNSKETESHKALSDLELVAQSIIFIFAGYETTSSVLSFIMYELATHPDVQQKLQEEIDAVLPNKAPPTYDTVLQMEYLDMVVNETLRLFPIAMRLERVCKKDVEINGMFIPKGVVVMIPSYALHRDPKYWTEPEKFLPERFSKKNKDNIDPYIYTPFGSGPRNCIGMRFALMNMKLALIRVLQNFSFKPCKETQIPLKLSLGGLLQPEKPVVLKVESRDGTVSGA
# In short: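 Luminescent readout of luciferin produced by CYP3A4 (20 nM) dealkylation of Luciferin-PPXE, 25 uM (its KM). NADPH-driven reaction ran 60 min at RT after 10 min compound preincubation; data scaled to 57 uM ketoconazole as 100% inhibition.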
# [2] = test system: Zika virus NS2B-NS3 protease (unlinked complex); test: Confirmatory screen GU AMC qHTS for Zika virus inhibitors (AID 1347153); also: nearly all actives have a fitted effect of over 70% in size;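 as to potency: enzyme at 25 nM with substrate at 10 µM below its Km of 18.3 µM; potency is read from the fitted curve at half-maximal effect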
# In short: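 Compounds were preincubated 15 min at room temperature with 25 nM noncovalent NS2B-NS3 protease at pH 8.0; AMC substrate added at 10 microM and 15-min fluorescence gain (340/450 nm) converted to percent inhibition, fitted 4-parameter.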
# [3] = ZIKV-mCherry secondary qHTS for Zika virus inhibitors (AID 1347158); also: potency is read from the fitted curve at half-maximal effect
# In short: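 Read-out is percent infection: mCherry-positive Vero cells (nuclear-proximal intensity >450 RFU, 3 SD above negative controls) counted by high-content imaging of Hoechst-stained, PFA-fixed wells after 48-72 h with ZIKV-mCherry at MOI 1 and compound.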
# [4] = test system: Zika virus NS2B-NS3 protease (linked); test: 384 well plate NINDS AMC confirmatory qHTS for Zika virus inhibitors (AID 1347163); also: nearly all actives have a fitted effect of over 50% in size; also: potency is read from the fitted curve at half-maximal effect
# In short: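 Enzyme (5, 30 or 60 nM final) first met test compounds for ~15 min. The AMC-tagged peptide Ac-VKTGKR-AMC followed at 30 microM. Fluorescence was then recorded at 25 min and scaled against no-enzyme and no-inhibitor wells.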
# [5] = test system: Zika virus NS2B-NS3 protease (linked construct); test: 384 well plate NINDS Rhodamine confirmatory qHTS for Zika virus inhibitors (AID 1347164); also: potency is read from the fitted curve at half-maximal effect; nearly all actives have a fitted effect of over 65% in size
# In short: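 Compounds are incubated about 15 minutes with linked protease (5, 30 or 60 nM final). Rhodamine 110-tagged Ac-LKRR substrate (10 microM final) is added and fluorescence measured after 25 minutes.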
# [6] = Tertiary RLuc qRT-PCR qHTS assay for Zika virus inhibitors (AID 1347169); also: nearly all actives have a fitted effect of over 55% in size; also: potency is read from the fitted curve at half-maximal effect
# In short: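 Orthogonal cell-based infection assay using recombinant ZIKV-RLuc (Cambodian) in Vero cells; compound added prior to virus at MOI 1-2. Incubation lasts 48-72 hrs at 37 degrees C before live-cell Renilla substrate is added and luminescence measured.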
# [7] = qHTS profiling of the MIPE4 collection as inhibitors of Plasmodium falciparum (3D7) proliferation (AID 743344; call rule not given here); conditions: P. falciparum 3D7 in erythrocytes, SYBR Green DNA fluorescence, 72 h; at 28.5 µM (top of the series)
# In short: (§1)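 Parasite DNA was quantified by SYBR Green I fluorescence (ex 485, em 535 nm) after overnight lysis in saponin/Triton buffer at room temperature. Cultures at 0.3% parasitemia and 2.5% hematocrit were first exposed to compound for 72 h at 37 C; signals were normalised to artemisinin (0.29 uM) and vehicle wells.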
# [8] = qHTS profiling of the MIPE4 collection as inhibitors of Plasmodium falciparum (DD2) proliferation (AID 743345; call rule not given here); conditions: P. falciparum Dd2 in erythrocytes, SYBR Green DNA, 72 h; at 28.5 µM (top of the series)
# In short: as §1
# [9] = qHTS profiling of the MIPE4 collection as inhibitors of Plasmodium falciparum (DD2) proliferation (Rep 2) (AID 743346; call rule not given here); conditions: P. falciparum Dd2 in erythrocytes, SYBR Green DNA, 72 h; at 28.5 µM (top of the series)
# In short: as §1
# [10] = qHTS profiling of the MIPE4 collection as inhibitors of Plasmodium falciparum (HB3) proliferation (AID 743347; call rule not given here); conditions: P. falciparum HB3 in erythrocytes, SYBR Green DNA, 72 h; at 28.5 µM (top of the series)
# In short: as §1
# [11] = Confirmatory screen NINDS Rhodamine qHTS for Zika virus inhibitors (AID 1347161); also: nearly all actives have a fitted effect of over 60% in size; also: potency is read from the fitted curve at half-maximal effect
# In short: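 Kinetic fluorescence (Ex 480 nm, Em 540 nm) over 15 min with 1.5 microM Rhodamine110 peptide and 25 nM linked protease.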
# [12] = Vero cells viability qHTS for Zika virus inhibitors (AID 1347167)
# In short: (§2)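 Luminescent ATP readout (CellTiter Glo) after 30 min at 37 degrees C gives viability; cells in DMEM + 4% FBS were treated 24 to 48 hours with compound, following overnight attachment.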
# [13] = HepG2 cells viability qHTS for Zika virus inhibitors (AID 1347168); also: potency is read from the fitted curve at half-maximal effect
# In short: as §2
# [14] = test system: Zika virus NS2B-NS3 protease (linked construct); test: Confirmatory screen NINDS AMC qHTS for Zika virus inhibitors (AID 1347152); also: nearly all actives have a fitted effect of over 70% in size; also: potency is read from the fitted curve at half-maximal effect
# In short: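 In this dose-response qHTS, AMC release from 10 microM Bz-Nle-KRR-AMC by 1 nM linked protease is measured over 15 minutes (about 20% conversion) at pH 8.0. Percent inhibition is fitted to a 4-parameter Hill curve.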
# [15] = test system: Zika virus NS2B-NS3 protease; test: Primary screen GU AMC qHTS for Zika virus inhibitors (AID 1347154); also: nearly all actives have a fitted effect of over 70% in size; also: potency is read from the fitted curve at half-maximal effect
# In short: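 Fluorogenic AMC-substrate cleavage by noncovalent NS2B-NS3 protease complex (25 nM, pH 8.0 Tris buffer with Tween 20) followed for 15 minutes at room temperature (~20% conversion). Percent inhibition from ex340/em450 signal change, fitted by 4-parameter Hill equation.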
# [16] = target: Cytochrome P450 1A2 (Homo sapiens) (UniProt P05177); test: p450-cyp1a2 (AID 410; calls by dose curve; also: potency is read from the fitted curve at half-maximal effect)
# Cytochrome P450 1A2 (Homo sapiens), sequence (P05177 whole entry, looked up): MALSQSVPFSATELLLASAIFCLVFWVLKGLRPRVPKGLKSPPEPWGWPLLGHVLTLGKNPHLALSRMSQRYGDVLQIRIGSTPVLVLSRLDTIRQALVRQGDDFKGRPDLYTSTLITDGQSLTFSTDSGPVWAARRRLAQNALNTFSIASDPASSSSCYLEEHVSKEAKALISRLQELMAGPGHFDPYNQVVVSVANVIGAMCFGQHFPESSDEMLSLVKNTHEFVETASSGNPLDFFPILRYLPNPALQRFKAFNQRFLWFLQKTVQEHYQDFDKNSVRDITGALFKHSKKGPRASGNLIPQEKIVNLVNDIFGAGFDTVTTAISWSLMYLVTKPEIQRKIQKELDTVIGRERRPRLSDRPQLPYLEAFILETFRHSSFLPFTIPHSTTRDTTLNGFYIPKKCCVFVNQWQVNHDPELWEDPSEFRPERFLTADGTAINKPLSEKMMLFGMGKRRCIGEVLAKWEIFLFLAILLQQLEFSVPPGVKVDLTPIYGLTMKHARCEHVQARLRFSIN
# In short: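 20nM CYP1A2, 100uM Luciferin-ME (=Km), 100mM KPO4; cpd 10 min RT; +NADPH regen, 60 min RT; stop/detect 20 min; luminescence. Normalized to furafylline 57 uM = full inhibition.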
# [17] = target: Glucocorticoid receptor (Homo sapiens) (UniProt P04150); test: GR-GFP Redistribution (AID 450;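 active = compounds whose dose series gives a full or clear partial fitted curve of increased nuclear translocation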; also: potency is read from the fitted curve at half-maximal effect); conditions: U2OS GR-GFP nuclear translocation, laser cytometry, 2 h
# Glucocorticoid receptor (Homo sapiens), sequence (P04150 whole entry, looked up, the tested form may be a part): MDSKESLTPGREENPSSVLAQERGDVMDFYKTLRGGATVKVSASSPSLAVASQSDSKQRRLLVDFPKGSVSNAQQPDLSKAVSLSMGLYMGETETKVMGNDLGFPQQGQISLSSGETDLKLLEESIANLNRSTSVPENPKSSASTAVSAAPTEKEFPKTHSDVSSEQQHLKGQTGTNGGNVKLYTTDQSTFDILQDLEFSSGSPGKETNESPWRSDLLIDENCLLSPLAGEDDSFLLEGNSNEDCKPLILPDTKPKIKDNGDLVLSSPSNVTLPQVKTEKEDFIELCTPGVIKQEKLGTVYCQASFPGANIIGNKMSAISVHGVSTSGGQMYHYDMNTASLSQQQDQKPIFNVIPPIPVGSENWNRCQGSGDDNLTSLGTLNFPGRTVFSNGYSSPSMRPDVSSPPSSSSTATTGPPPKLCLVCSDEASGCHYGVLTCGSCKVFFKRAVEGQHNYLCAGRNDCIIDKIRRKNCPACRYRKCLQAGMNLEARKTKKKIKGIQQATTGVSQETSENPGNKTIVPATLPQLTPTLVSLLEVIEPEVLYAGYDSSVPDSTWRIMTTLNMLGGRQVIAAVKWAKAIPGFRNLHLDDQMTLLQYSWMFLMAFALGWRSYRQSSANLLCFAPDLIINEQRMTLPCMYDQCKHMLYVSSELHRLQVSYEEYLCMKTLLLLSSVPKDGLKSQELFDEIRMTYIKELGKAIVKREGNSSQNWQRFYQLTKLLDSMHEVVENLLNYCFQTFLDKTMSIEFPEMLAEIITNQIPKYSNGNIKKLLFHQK
# [18] = target: Glucocorticoid receptor (Homo sapiens) (UniProt P04150); test: GR-EFC Redistribution (AID 451; calls by dose curve; also: potency is read from the fitted curve at half-maximal effect); conditions: CHO-K1 GR-EFC translocation, beta-gal luminescence, 2 h
# In short: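 Translocation of GR-ED fusion to nuclear EA restores b-gal, read by luminescence after 1 h room-temperature detection. Engineered CHO-K1 biosensor cells, 1,000/well, exposed 2 h at 37 C to titrations up to 46 uM final.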
# [19] = target: Cytochrome P450 3A4 (Homo sapiens) (UniProt P08684); test: qHTS Assay for Activators of Cytochrome P450 3A4 (AID 885); also: nearly all actives have a fitted effect of over 65% in size
# In short: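 Luminescent readout of luciferin formed from 25 uM Luciferin-PPXE (KM level) by 20 nM CYP3A4 in 200 mM KPO4, with 60 min NADPH-driven reaction at room temperature after 10 min compound exposure. Ketoconazole (57 uM) defined 100% inhibition.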
# [20] = Primary qHTS for small molecule stabilizers of the endoplasmic reticulum resident proteome: Secreted ER Calcium Modulated Protein (SERCaMP) assay (AID 1508630)
# In short: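 The SH-SY5Y reporter protocol was run at 3 concentrations up to 38.3 uM (primary) or 11 concentrations (follow-up): 16 h compound, 100 nM thapsigargin for 4 h, then extracellular luciferase luminescence.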
# [21] = target: Calcium and integrin-binding protein 1 (Homo sapiens) (UniProt Q99828); test: Primary qHTS for Identification of Calcium Integrin Binding Protein 1 (CIB1) Competitor (AID 1508620);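 also: GST tagged CIB1 binding a fluorescein labelled alphaIIb integrin peptide tracer; top concentration of the series differs between compounds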
# Calcium and integrin-binding protein 1 (Homo sapiens), sequence (Q99828 whole entry, looked up): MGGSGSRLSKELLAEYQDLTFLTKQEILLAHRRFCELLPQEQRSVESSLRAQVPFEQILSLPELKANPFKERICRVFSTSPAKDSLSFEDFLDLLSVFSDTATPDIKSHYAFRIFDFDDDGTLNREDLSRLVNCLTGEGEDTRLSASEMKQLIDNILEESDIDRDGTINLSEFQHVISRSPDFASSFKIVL
# In short: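 CIB1-GST (1 uM final) and compound incubated 15 min at room temperature before adding FITC-alphaIIb peptide tracer (100 nM final). Competition for binding read by fluorescence polarization (ex 480, em 540) after another 15 min at room temperature.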
# [22] = target: Glutathione peroxidase 1 (Homo sapiens) (UniProt P07203); test: Primary qHTS Assay for Inhibitors of Recombinant Selenoprotein Glutathione Peroxidase 1 (GPX1) (AID 1845191); also: nearly all actives have a fitted effect of over 65% in size
# Glutathione peroxidase 1 (Homo sapiens), sequence (P07203 whole entry, looked up): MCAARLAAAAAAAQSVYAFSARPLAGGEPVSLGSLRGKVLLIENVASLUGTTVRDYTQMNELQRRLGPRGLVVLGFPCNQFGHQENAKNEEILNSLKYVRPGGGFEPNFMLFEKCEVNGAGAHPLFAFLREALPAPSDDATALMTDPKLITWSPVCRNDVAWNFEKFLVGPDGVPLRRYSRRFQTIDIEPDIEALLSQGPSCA
# In short: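 NADPH consumption tracked by fluorescence at 340/450 nm between t=0 and t=15 min, room temperature. Final mix: 10 nM GPX1, 100 nM glutathione reductase, 1 mM GSH, 0.5 mM NADPH, 0.5 mM cumene hydroperoxide, 0.01% BSA; 30 min compound–enzyme preincubation.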
# [23] = Counterscreen qHTS for small molecule stabilizers of the endoplasmic reticulum resident proteome: GLuc-NoTag assay (AID 1508627);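 also: SH-SY5Y cells given compound then 100 nM thapsigargin to empty ER calcium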
# In short: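 Counterscreen line: SH-SY5Y-GLuc-NoTag cells, treated with compound 19 hr before a 4 hr, 100 nM thapsigargin calcium depletion. Secreted Gaussia luciferase in the medium was measured by luminescence after coelenterazine was added (0.07x final), with cells unlysed.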
compound,measurement,setting,value
COc1cc(O)c2c(=O)cc(-c3ccc(OC)c(-c4c(O)cc(O)c5c(=O)cc(-c6ccc(O)cc6)oc45)c3)oc2c1,Potency,[1],inactive
same,Potency,[2],44.1 µM (active)
same,Potency,[3],11.2 µM (active)
same,Potency,[4],35.5 µM (active)
same,Potency,[5],112 µM (active)
same,Potency,[6],16.5 µM (active)
O=C(O)c1cc(NCc2cc(O)ccc2O)ccc1O,"parasite growth, % of DMSO control",[7],85.7%
same,"parasite growth remaining, % of DMSO control (lower = more inhibition)",[8],96.7%
same,"parasite growth, % of control (lower = inhibition)",[9],67.1%
same,"growth, % of control",[10],68.7%
same,Potency,[2],inactive
same,Potency,[11],12.4 µM (active)
same,Potency,[4],inactive
same,Potency,[5],22.4 µM (active)
same,Potency,[12],inactive
same,Potency,[13],inactive
Clc1ccc(-c2nn3c(COc4cc(Cl)c(OCc5nnc6sc(-c7ccc(Cl)cc7)nn56)cc4Cl)nnc3s2)cc1,Potency,[14],20 µM (active)
same,Potency,[3],inactive
same,Potency,[11],6.31 µM (active)
same,Potency,[4],14.1 µM (active)
same,Potency,[5],28.2 µM (active)
COc1cccc(OC)c1-c1cc(C(=O)NC2(C(=O)O)C3CC4CC(C3)CC2C4)nn1-c1ccc(C(=O)N(C)CCCN(C)C)cc1C(C)C (stereo not given),Potency,[15],inactive
O=C(O)c1ccc(-c2cc(C(F)(F)F)ccc2Cl)cc1,Potency,[14],inactive
same,Potency,[3],inactive
Cc1c(-c2ccc(O)cc2)nn(-c2ccc(O)cc2)c1-c1ccc(OCCN2CCCCC2)cc1,Potency,[16],12.6 µM (active)
same,Potency,[17],> 46 µM (inactive)
same,Potency,[18],> 46 µM (inactive)
same,Potency,[19],inactive
same,Potency,[2],inactive
same,Potency,[11],inactive
same,Potency,[12],inactive
same,Potency,[13],29.4 µM (active)
COc1ccccc1-c1ccnc(N[C@H]2CO[C@H]3[C@@H]2OC[C@@H]3NS(=O)(=O)c2ccc3ccccc3c2)n1,Potency,[14],inactive
same,Potency,[2],inactive
same,Potency,[6],16.5 µM (active)
CCCCn1c(=O)c2[nH]c(C34CC5CC(CC3C5)C4)nc2n(CCCO)c1=O,Potency,[15],inactive
C[C@@H](NC(=O)c1ccc(Cl)cc1)c1c(-c2ccc(F)cc2)noc1C(=O)O,Potency,[14],inactive
same,Potency,[3],inactive
same,Potency,[6],inactive
COc1ccc(CCCn2ncc3c2nc(N)n2nc(-c4ccco4)nc32)cc1,Potency,[15],inactive
O=C(O)c1cc(N(Cc2ccccc2O)Cc2cc(O)ccc2O)ccc1O,Potency,[15],inactive
Nc1cc(N)c(N=Nc2ccc(S(=O)(=O)Nc3nccs3)cc2)cc1N=Nc1ccc(S(=O)(=O)Nc2nccs2)cc1,Potency,[14],12.6 µM (active)
same,Potency,[4],63.1 µM (active)
same,Potency,[5],20 µM (active)
C=NC(C(=O)N[C@H]1C(=O)N2C1SC(C)(C)C2C(=O)O)c1ccccc1 (stereo not given in full),Potency,[2],inactive
same,Potency,[15],26.7 µM (active)
same,Potency,[12],inactive
same,Potency,[13],inactive
same,Potency,[6],inactive
same,Potency,[20],inactive
O=C(OCC#CCSc1nnc(-c2ccc(Cl)cc2)o1)c1ccc(F)cc1,Potency,[14],inactive
same,Potency,[2],inactive
same,Potency,[6],inactive
same,outcome,[21],inactive
CO[C@H]1C[C@@H](O[C@@H]2/C(C)=C/C[C@@H]3C[C@@H](C[C@]4(CC[C@H](C)[C@@H](C5CCCCC5)O4)O3)OC(=O)[C@@H]3C=C(C)/C(=N/O)[C@H]4OC/C(=C\C=C\[C@@H]2C)[C@]43O)O[C@@H](C)[C@H]1O,Potency,[2],inactive
same,Potency,[11],22 µM (active)
same,Potency,[20],inactive
same,Potency,[22],inactive
COc1ccc(NC(=O)c2cc(OCCCN(C)C)nn2Cc2ccccc2)cc1,Potency,[15],inactive
same,Potency,[23],inactive
